Results published in PubChem BioAssay.
The source made the active and inactive calls. Unless noted, no rule for the calls is given here.

What was measured:
[1] = compound effects on lung adenocarcinoma cell viability – A549, calcein-AM fluorescence, 48 h, basal, profiling panel (AID 1162); settings: higher = more signal; also: test concentration not given here
[2] = compound effects on differentiated 3T3-L1 adipocyte viability – cell-based, 3T3-L1 adipocytes, calcein-AM fluorescence, 48 h, basal, profiling panel (AID 1163); settings: 3T3-L1 adipocytes viability, higher = more signal; also: test concentration not given here
[3] = compound effects on hepatocellular carcinoma cell viability – HepG2, calcein-AM fluorescence, 48 h, basal, profiling panel (AID 1164); settings: higher = more signal; also: test concentration not given here
[4] = compound effects on multiple myeloma cell viability – MM1S, calcein-AM fluorescence, 48 h, basal, profiling panel (AID 1165); settings: higher = more signal;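 also: viability of MM1S multiple myeloma cells under basal unstimulated conditions; test concentration not given here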
[5] = calcein-AM signal in unstimulated myeloma cells – cell-based, calcein-AM fluorescence, 48 h, PK04 Diversity Set, profiling panel (AID 1166); settings: RPMI8226 myeloma viability, higher = more signal;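 also: cells grown under basal conditions without added stimulus; test concentration not given here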
[6] = JC-1 mitochondrial signal, unstimulated HepG2 cells – cell-based, JC-1 fluorescence, 24 h, 100 nL compound, profiling panel (AID 1167); settings: HepG2 mitochondrial potential, higher = more signal; also: test concentration not given here
[7] = JC-1 mitochondrial signal, unstimulated adipocytes – cell-based, JC-1 fluorescence, 3T3-L1 adipocytes, 24 h, 100 nL compound, profiling panel (AID 1168); settings: JC-1 mitochondrial fluorescence, higher = more signal, called active from +8 up or from −8 down; also: test concentration not given here
[8] = JC-1 mitochondrial signal, unstimulated myeloma cells – cell-based, JC-1 fluorescence, RPMI8226, 24 h, 100 nL compound, profiling panel (AID 1169); settings: JC-1 mitochondrial potential fluorescence, higher = more signal; also: test concentration not given here
[9] = JC-1 mitochondrial signal, unstimulated MM1S myeloma – cell-based, JC-1 fluorescence, 24 h, 100 nL compound, profiling panel (AID 1170); settings: MM1S mitochondrial potential, higher = more signal; also: test concentration not given here
[10] = resazurin metabolic signal in A549 cells – cell-based, resazurin fluorescence, 24 h, PK04 Diversity Set, profiling panel (AID 1171); settings: A549 viability, higher = more signal, called active from +8 up or from −8 down; also: test concentration not given here
[11] = resazurin metabolic signal in HepG2 cells – cell-based, resazurin fluorescence, 24 h, PK04 Diversity Set, profiling panel (AID 1172); settings: HepG2 viability, higher = more signal; also: test concentration not given here
[12] = budding yeast growth changes without added modifier – OD600, strain BY4716, 24 h, basal condition, primary screen (AID 1173); settings: S. cerevisiae BY4716 growth, OD600, 24 h; higher = more signal, called active from +8 up or from −8 down
[13] = viability profiling in MM1S myeloma cells – cell-based, resazurin fluorescence, basal, 24 h, PK04 Diversity Set, profiling panel (AID 1174); settings: higher = more signal, called active from +8 up or from −8 down; also: test concentration not given here
[14] = target: Dihydroorotate dehydrogenase (quinone), mitochondrial (Plasmodium falciparum (isolate 3D7)) (UniProt Q08210); experiment: inhibition of P. falciparum DHODH – biochemical, C-terminal His tag, absorbance 600 nm, primary screen (AID 1175); settings: PfDHODH enzyme, DCIP absorbance 600 nm; higher = more signal, called active from +8 up or from −8 down;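 also: recombinant parasite enzyme with a five histidine tag at its C terminus; test concentration not given here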
[15] = inhibition of PAO1 biofilm formation – strain PAO1, LB-PBS medium, absorbance 600 nm, primary screen (AID 1176); also: test concentration not given here; settings: P. aeruginosa PAO1 growth/biofilm, A600, 12 h; higher = more signal
[16] = growth modulation of vineyard yeast isolate – strain RM11-1a, OD600, basal, 24 h, primary screen (AID 1177);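 also: cultures grown under basal conditions with no added stressor; test concentration not given here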; settings: S. cerevisiae RM11-1a growth, OD600, 24 h; higher = more signal, called active from +8 up or from −8 down
[17] = growth of efflux-deficient E. coli DRC39 – strain DRC39, OD650, 24 h, E. coli filamentation inducers, primary screen (AID 1178);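 also: growth measured as culture turbidity by optical density at 650 nm; test concentration not given here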; settings: E. coli DRC39 acrAB, higher = more signal, called active from +8 up or from −8 down
[18] = growth of efflux-deficient E. coli DRC39 – strain DRC39, OD650, 48 h, E. coli filamentation inducers, primary screen (AID 1179);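 also: screen aims at cell division blockers that make cells filament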; settings: E. coli DRC39 delta-acrAB growth, higher = more signal, called active from +8 up or from −8 down
[19] = viability profiling in RPMI8226 myeloma cells – cell-based, resazurin fluorescence, basal, 24 h, PK04 Diversity Set, profiling panel (AID 1180); settings: higher = more signal;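 also: RPMI8826 multiple myeloma cell line at 5000 cells per well; test concentration not given here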
[20] = target: E3 ubiquitin-protein ligase XIAP (Homo sapiens) (UniProt P98170); experiment: small molecules binding XIAP protein – biophysical, small-molecule microarray, fluorescence 635 nm, primary screen (AID 1181); settings: higher = more signal;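 also: score merges 667 nm emission and signal to noise over triplicate slides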
Chain of E3 ubiquitin-protein ligase XIAP (Homo sapiens) (P98170 whole entry, looked up): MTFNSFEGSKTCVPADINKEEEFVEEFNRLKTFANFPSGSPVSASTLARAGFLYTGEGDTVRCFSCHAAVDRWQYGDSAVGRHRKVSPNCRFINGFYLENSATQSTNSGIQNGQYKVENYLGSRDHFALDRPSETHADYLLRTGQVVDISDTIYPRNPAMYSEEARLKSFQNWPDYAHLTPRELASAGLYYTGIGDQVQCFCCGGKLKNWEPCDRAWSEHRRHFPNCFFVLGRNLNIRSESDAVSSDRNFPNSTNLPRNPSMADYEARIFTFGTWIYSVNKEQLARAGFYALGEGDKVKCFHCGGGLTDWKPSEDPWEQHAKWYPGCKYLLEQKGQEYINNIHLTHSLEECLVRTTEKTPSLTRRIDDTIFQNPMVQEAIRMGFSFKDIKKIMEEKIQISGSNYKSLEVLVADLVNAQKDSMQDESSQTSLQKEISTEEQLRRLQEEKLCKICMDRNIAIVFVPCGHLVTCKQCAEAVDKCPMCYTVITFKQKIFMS

Chain of Dihydroorotate dehydrogenase (quinone), mitochondrial (Plasmodium falciparum (isolate 3D7)) (Q08210 whole entry, looked up): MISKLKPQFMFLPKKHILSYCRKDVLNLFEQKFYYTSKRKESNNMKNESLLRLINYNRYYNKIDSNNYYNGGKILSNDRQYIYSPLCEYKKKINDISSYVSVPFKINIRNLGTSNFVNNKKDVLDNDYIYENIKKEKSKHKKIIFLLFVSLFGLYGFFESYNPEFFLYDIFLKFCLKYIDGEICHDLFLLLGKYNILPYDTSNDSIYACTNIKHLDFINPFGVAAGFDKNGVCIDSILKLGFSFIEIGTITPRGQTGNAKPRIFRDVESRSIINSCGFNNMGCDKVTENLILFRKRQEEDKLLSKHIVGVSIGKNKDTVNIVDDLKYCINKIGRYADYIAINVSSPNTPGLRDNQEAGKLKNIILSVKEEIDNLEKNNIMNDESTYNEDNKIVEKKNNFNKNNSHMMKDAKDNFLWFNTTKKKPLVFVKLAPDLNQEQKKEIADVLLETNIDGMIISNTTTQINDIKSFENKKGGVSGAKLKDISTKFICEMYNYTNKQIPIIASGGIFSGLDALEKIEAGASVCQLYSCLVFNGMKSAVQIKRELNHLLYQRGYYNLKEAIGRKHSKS

SMILES	z-score [1]	z-score [2]	z-score [3]	z-score [4]	z-score [5]	z-score [6]	z-score [7]	z-score [8]	z-score [9]	z-score [10]	z-score [11]	z-score [12]	z-score [13]	composite z-score [14]	z-score [15]	z-score [16]	z-score [17]	z-score [18]	z-score [19]	composite z-score [20]
COc1ccccc1CN1C(=O)c2ccccc2[C@](Cc2ccccc2I)(C(=O)NCc2ccccc2)[C@@H]1c1ccc(CO)cc1	0.049	0.218	-0.733	-0.325	-1.92	0.37	0.368 (inactive)	-0.0456	-0.318	-0.5 (inactive)	-0.583	0.511 (inactive)	-1.05 (inactive)	-0.141 (inactive)	0.0993 (inactive)	-0.283 (inactive)	-0.331 (inactive)	0.363 (inactive)	-1.12	-0.16
COCCOC(=O)N1C(=O)[C@@]2(c3cc(C#Cc4ccc(OC)cc4)ccc31)[C@H](c1ccc(O)cc1)N1[C@H](c3ccccc3)[C@H](c3ccccc3)OC(=O)[C@H]1[C@@H]2C(=O)N1CCN(c2ncccn2)CC1	-0.514	0.546	-0.0225	-0.305	-1.12	-0.445	2.33 (inactive)	-0.525	-0.339	0.484 (inactive)	0.202	1.03 (inactive)	0.292 (inactive)	0.0094 (inactive)	0.173 (inactive)	1.75 (inactive)	0.307 (inactive)	-0.0695 (inactive)	0.138	-0.224
COCCCNC(=O)[C@@]1(Sc2ccc(C)cc2)CC(=O)N(Cc2ccccc2)[C@@H]1c1ccc(CO)cc1	-0.837	0.0417	-0.543	-0.0185	0.381	-0.658	-0.265 (inactive)	0.216	-1.38	1.28 (inactive)	0.802	0.0695 (inactive)	0.495 (inactive)	-0.0163 (inactive)	0.366 (inactive)	-0.194 (inactive)	0.234 (inactive)	0.127 (inactive)	1.01	-0.0492
CN(C)CCCCNC(=O)[C@@H]1C[C@@H]2C(=O)N[C@@H](CCCCN)C(=O)N2[C@@H]1c1cccc(OCCO)c1	-0.144	-0.736	-1.03	-0.058	0.376	-1.01	-0.0937 (inactive)	-0.737	-0.0289	-0.391 (inactive)	0.0914	-0.191 (inactive)	-0.332 (inactive)	-0.318 (inactive)	0.836 (inactive)	-0.147 (inactive)	-0.383 (inactive)	-1 (inactive)	-0.165	-0.32
C=C[C@H](C)[C@H](OC(=O)Nc1ccc(OC)cc1)c1ccc(O)c2ccccc12	-0.697	0.256	-1.87	-2.98	-4.25	-3.3	-1 (inactive)	-1.03	-2.07	-0.232 (inactive)	-0.475	-18.5 (active)	-2.68 (inactive)	-1.79 (inactive)	0.908 (inactive)	-17 (active)	0.405 (inactive)	-0.0111 (inactive)	-2.21	-0.003
C=C[C@H](C)[C@H](O)c1ccc(OCCO)cc1	-0.001	0.557	-0.548	1.17	-0.484	0.221	-0.721 (inactive)	-0.238	-0.339	-0.276 (inactive)	0.847	-1.4 (inactive)	0.867 (inactive)	0.257 (inactive)	0.261 (inactive)	0.349 (inactive)	0.74 (inactive)	0.715 (inactive)	-1.9	-0.115
COCCOC(=O)N1C(=O)[C@@]2(c3cc(C#CCC(C(=O)OC)C(=O)OC)ccc31)[C@H](c1ccc(OCCO)cc1)N1[C@H](c3ccccc3)[C@H](c3ccccc3)OC(=O)[C@H]1[C@@H]2C(=O)NC[C@H](O)c1ccccc1	0.185	0.102	1.56	0.446	-2.01	0.177	1.39 (inactive)	-0.749	-1.61	0.0076 (inactive)	0.11	2.19 (inactive)	0.241 (inactive)	0.0044 (inactive)	2.7 (inactive)	3.3 (inactive)	0.732 (inactive)	0.855 (inactive)	-0.957	0.19
COC(=O)c1c2oc(c1C(=O)OC)C(=O)N[C@H](Cc1ccccc1)Cn1nncc1C1(CCCCC1)NC(=O)N[C@H](CO)CC2	0.876	0.0786	0.8	-1.1	0.358	3.8	-0.413 (inactive)	-0.65	-0.936	0.286 (inactive)	1.09	0.916 (inactive)	2.4 (inactive)	0.112 (inactive)	1.27 (inactive)	0.416 (inactive)	0.157 (inactive)	0.402 (inactive)	2.19	0.0859
CC(C)CNC(=O)[C@@]1(C)c2ccccc2C(=O)N(C(C)C)[C@H]1c1ccc(CO)cc1	-0.238	-0.511	-0.178	0.0151	-0.847	-0.372	-0.638 (inactive)	0.809	-0.481	-0.0586 (inactive)	-0.174	-0.128 (inactive)	-0.434 (inactive)	-0.449 (inactive)	-0.273 (inactive)	-0.207 (inactive)	-0.314 (inactive)	-0.049 (inactive)	-0.434	-0.135
CN1C(=O)C2C(C1=O)C1C=C(c3ccc(CO)cc3)C2C(C2CC2)N1Cc1cc2c(cc1Br)OCO2 (stereo not given)	0.302	0.575	1.81	-0.387	-1.75	3.74	0.673 (inactive)	-0.73	-0.565	-1.84 (inactive)	-0.698	-2.01 (inactive)	-1.31 (inactive)	-2.33 (inactive)	0.0061 (inactive)	-0.889 (inactive)	0.101 (inactive)	-0.0102 (inactive)	-1.47	0.111
CN1C(=O)C2C=CC(C(O)c3ccccc3)N(NC(=O)OC(C)(C)C)C2C1=O (stereo not given)	-1.66	0.103	-0.983	-0.965	-0.386	-1.22	-0.0572 (inactive)	-0.306	0.32	-0.449 (inactive)	-1.24	1.34 (inactive)	-0.749 (inactive)	0.802 (inactive)	0.31 (inactive)	1.18 (inactive)	-0.68 (inactive)	-0.454 (inactive)	-0.0265	0.0338
CN(C)CCCC[C@@H]1NC(=O)[C@H]2C[C@@H](C(=O)NCCCCCNC(=O)CS)[C@@H](c3ccc(O)cc3)N2C1=O	-0.294	-0.478	-0.0888	0.201	-0.285	1.68	-0.143 (inactive)	-0.319	0.543	-0.358 (inactive)	-0.0707	-0.691 (inactive)	0.518 (inactive)	0.419 (inactive)	-0.13 (inactive)	-0.158 (inactive)	-0.297 (inactive)	0.326 (inactive)	0.108	-0.0344
O=C1OCC=C[C@H]2OC34C=CCN(c5ccc6ccccc6c5)C(=O)[C@H]3N(CCO)C(=O)[C@@H]4[C@@H]12 (stereo not given in full)	0.594	-0.355	0.379	-0.102	-0.29	-0.542	-0.252 (inactive)	1.02	-0.161	-0.0805 (inactive)	-0.147	-0.204 (inactive)	0.0073 (inactive)	-1.47 (inactive)	-0.649 (inactive)	0.195 (inactive)	-0.246 (inactive)	-0.118 (inactive)	0.403	0.0896
CCN(CC)c1ccc(N2CC=CC34O[C@@H]5/C=C\CCCOC(=O)C5[C@H]3C(=O)N(CCCO)[C@@H]4C2=O)cc1 (stereo not given in full)	-0.13	0.275	0.616	0.794	-0.0911	0.472	-0.546 (inactive)	-0.0632	0.918	0.876 (inactive)	0.434	0.993 (inactive)	0.481 (inactive)	-0.423 (inactive)	0.053 (inactive)	-0.767 (inactive)	-0.438 (inactive)	-0.322 (inactive)	0.566	0.559
CCN(CC)c1ccc(N2CC=CC34O[C@@H]5C=CCOC(=O)[C@@H]5[C@H]3C(=O)N(CCCCCO)[C@@H]4C2=O)cc1 (stereo not given in full)	-0.46	1.1	-0.0753	-0.0913	0.199	0.497	0.876 (inactive)	0.0564	1.65	-0.0833 (inactive)	0.34	0.0663 (inactive)	1.08 (inactive)	0.618 (inactive)	-0.193 (inactive)	-0.272 (inactive)	0.831 (inactive)	0.349 (inactive)	0.225	0.532
COc1cc(NN2C(C(O)c3ccccc3)C=CC3C(=O)N(c4ccccc4)C(=O)C32)cc(OC)c1OC (stereo not given)	-0.873	0.0146	0.253	0.673	0.0985	-0.602	-1.72 (inactive)	0.179	-1.41	-0.381 (inactive)	-1.04	0.887 (inactive)	-0.417 (inactive)	-1.37 (inactive)	-0.0751 (inactive)	0.0729 (inactive)	0.32 (inactive)	0.8 (inactive)	-0.827	0.219
COC(=O)c1nc2oc1CC[C@@H](CO)NC(=O)N(C)Cc1cn(nn1)C[C@H](Cc1ccccc1)NC2=O	-0.0651	-0.734	0.786	0.648	0.854	0.136	0.694 (inactive)	0.263	-1.48	-0.0624 (inactive)	0.395	-7.59 (inactive)	0.456 (inactive)	-0.773 (inactive)	0.113 (inactive)	0.219 (inactive)	0.0613 (inactive)	0.72 (inactive)	0.407	-0.117
O=C1O[C@@H](c2ccccc2)[C@@H](c2ccccc2)N2[C@@H](c3ccc(O)cc3)[C@]3(C(=O)Nc4ccc(C#CCCO)cc43)[C@@H](C(=O)O)[C@H]12	1.18	0.352	1.41	-1.34	-0.16	0.767	-1.02 (inactive)	-0.342	-0.29	0.492 (inactive)	0.259	-1.01 (inactive)	0.519 (inactive)	-2.07 (inactive)	0.201 (inactive)	-0.261 (inactive)	0.151 (inactive)	0.67 (inactive)	0.545	0.511
